Data from PubChem BioAssay.
“And” between values parts separate entries of the source, which are not always exact repeats. Equal values may be shown once. Inconclusive results are not listed. The source made the active and inactive calls.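 How the source made its calls, unless noted: active means normalized viability below 100% at a tested concentration; inactive means the rest.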

How the values were obtained:
[1] = P. berghei load reduction in hepatocytes – cell-based, HepG2, luciferase luminescence, HepG2 viability, primary screen (AID 624349; in the data active means parasite load remaining mostly below about 12%, no sharp cut-off; inactive means mostly above about 10%;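 further: 100% = mean of DMSO negative control wells on the same plate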); conditions: P. berghei liver stage in HepG2, luciferase luminescence, concentration not given here; parasite load remaining: stronger effect = lower value; viability: measured here: HepG2 viability without parasites
[2] = system: Aerobactin synthetase IucA (Klebsiella pneumoniae); assay: inhibition of K. pneumoniae IucA enzyme – biochemical, Tocris library, absorbance (AID 1345561; call rule not given here;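 further: 100% = enzyme without compound and 0% = no enzyme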); conditions: purified IucA enzyme assay, absorbance (OD) read-out; stronger effect = lower value;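 tested at 8 µM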
[3] = viability loss in pontine glioma line – cell-based, SU-DIPG-XVII, MIPE5.0, CellTiter-Glo, qHTS, dose response (AID 1347060; cut-off not given, nearly all actives have AC50 up to about 26 µM); conditions: CellTiter-Glo ATP luminescence
[4] = viability loss in pontine glioma line – cell-based, SU-DIPG-XIII, MIPE4.0, CellTiter-Glo, qHTS, dose response (AID 1347061; cut-off not given, nearly all actives have AC50 up to about 37 µM;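 further: cells exposed to compound for 48 hours before readout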); conditions: CellTiter-Glo ATP luminescence
[5] = viability loss in pontine glioma line – cell-based, JHH-DIPG-1, MIPE4.0, CellTiter-Glo, qHTS, dose response (AID 1347062; cut-off not given, nearly all actives have AC50 up to about 27 µM); conditions: JHH-DIPG-1 viability, CellTiter-Glo ATP luminescence
[6] = growth inhibition of DIPG cells – cell-based, MIPE4.0 library, CellTiter-Glo luminescence, qHTS (AID 1347066; cut-off not given, nearly all actives have AC50 up to about 30 µM;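 further: cells exposed to compound for 48 hours before readout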); conditions: SU-DIPG-VI viability, CellTiter-Glo ATP luminescence
[7] = JHH-DIPG-1 glioma cell viability, MIPE5.0 library, CellTiter-Glo luminescence, qHTS (AID 1347067; cut-off not given, nearly all actives have AC50 up to about 26 µM;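 further: cells exposed to compound for 48 hours before readout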); conditions: JHH-DIPG-1 glioma viability, CellTiter-Glo ATP luminescence
[8] = viability loss with induced miR-34 in A549 – imaging, A549 dox-inducible miR-34, nuclei and caspase counts, primary screen (AID 1347080;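 active means compounds whose cell count with miR-34 switched on is under 0.7 times the count with it off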); conditions: A549 miR-34 inducible, Hoechst nuclei count, 48 h
[9] = compounds altering HSF1 focus formation in cells – imaging, Selleck Cancer Library (AID 1347162; in the data active means plate-normalised HSF1 focus index below about 0.46); conditions: human cells, HSF1 nuclear foci imaging, at 10 µM; SSMD: measured here: HSF1 foci SSMD mean; cell count: measured here: cell number; plate-normalised HSF1 focus index: stronger effect = lower value
[10] = MELAS cybrid and Rieske KO viability enhancers – cell-based, MELAS cybrids, Rieske KO mouse fibroblasts, CellTiter-Glo, primary screen (AID 1508586;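 active means mean z-score across replicates of 1.96 or higher in either the MELAS or the Rieske mutant cell line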;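 further: z relative to plate mean and SD of compound and empty wells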); conditions: low glucose
[11] = drug combination growth inhibition, ovarian cancer – cell-based, oncology-focused library, rucaparib conditional, profiling panel (AID 1508598); conditions: patient-derived ovarian cancer cells, CellTiter-Glo viability, 144 h, stronger effect = lower value
[12] = galactose survival enhancers in mitochondrial complex I cybrids – cell-based, galactose medium, ATP luminescence, primary screen (AID 1645843;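 active means z-score of at least 1.8 in each of two replicates, scored against plate mean and spread of sample wells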;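 further: positive z means more ATP and so rescue of galactose-driven cybrid death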); conditions: complex I mutant cybrid cells, 72 h, stronger effect = higher value
[13] = growth inhibition, single agents and combos, ICB984, cell-based, cisplatin or BGB combos, synergistic combos for chromothripsis tumors (AID 1671451; call rule not given here;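 further: cells exposed for 96 hours before readout; 0% = vehicle DMSO and 100% = killing by high DMSO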); conditions: ICB984 medulloblastoma cells, drug combinations, stronger effect = higher value
[14] = growth inhibition of DIPG cells – cell-based, MIPE5.0 library, qHTS (AID 1347068; cut-off not given, nearly all actives have IC50 up to about 30 µM); conditions: SU-DIPG-XXV viability
[15] = system: Hepatitis C virus NS3 helicase; assay: blockers of NS3h binding to ssDNA – biochemical, fluorescence polarization, LOPAC1280 library, primary screen (AID 687035; in the data active means inhibition above about 37%); conditions: Purified HCV NS3 helicase, Cy5-dT15 ssDNA binding fluorescence polarization; stronger effect = higher value; concentration not given here
[16] = compounds altering Cy5-DNA-NS3h complex signal – biochemical, LOPAC1280, artefact control for HCV NS3 helicase inhibitor project (AID 687037; call rule not given here); conditions: Cy5-DNA-NS3h complex fluorescence interference counterscreen
[17] = viability loss in pontine glioma line – cell-based, SU-DIPG-XIII, MIPE5.0, CellTiter-Glo, qHTS, dose response (AID 1347064; cut-off not given, nearly all actives have AC50 up to about 23 µM); conditions: CellTiter-Glo ATP luminescence
[18] = viability loss in pontine glioma line – cell-based, SU-DIPG-XXV, MIPE5.0, CellTiter-Glo, qHTS, dose response (AID 1347065; cut-off not given, nearly all actives have AC50 up to about 26 µM;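 further: cells exposed to compound for 48 hours before ATP readout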); conditions: CellTiter-Glo ATP luminescence
[19] = viability loss in pontine glioma line – cell-based, SU-DIPG-IV, MIPE4.0, CellTiter-Glo, qHTS, dose response (AID 1347063; cut-off not given, nearly all actives have AC50 up to about 30 µM;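 further: compound exposure lasted 48 hours before the viability readout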); conditions: CellTiter-Glo ATP luminescence
[20] = stronger effect = lower value, cell number ratio, induced over uninduced
[21] = measured here: relative caspase fold change +Dox/-Dox
[22] = measured here: total cells with miR-34 induction, stronger effect = lower value
[23] = measured here: total cells without miR-34 induction
[24] = MELAS cybrid survival, CellTiter-Glo 48 h, stronger effect = higher value
[25] = Rieske KO mouse fibroblast survival, CellTiter-Glo 72 h
[26] = at 0.000305 µM, OCI-C5x cells, with rucaparib 10 µM, 100% = cells with rucaparib alone
[27] = at 0.000305 µM, OCI-C5x cells, without rucaparib
[28] = at 0.000305 µM, OCI-P5x cells, with rucaparib 20 µM, 100% = cells with rucaparib alone
[29] = at 0.000305 µM, OCI-P5x cells, without rucaparib
[30] = at 0.00122 µM, OCI-C5x cells, with rucaparib 10 µM, 100% = cells with rucaparib alone
[31] = at 0.00122 µM, OCI-C5x cells, without rucaparib
[32] = at 0.00122 µM, OCI-P5x cells, with rucaparib 20 µM, 100% = cells with rucaparib alone
[33] = at 0.00122 µM, OCI-P5x cells, without rucaparib
[34] = at 0.00488 µM, OCI-C5x cells, with rucaparib 10 µM, 100% = cells with rucaparib alone
[35] = at 0.00488 µM, OCI-C5x cells, without rucaparib
[36] = at 0.00488 µM, OCI-P5x cells, with rucaparib 20 µM, 100% = cells with rucaparib alone
[37] = at 0.00488 µM, OCI-P5x cells, without rucaparib
[38] = at 0.0195 µM, OCI-C5x cells, with rucaparib 10 µM, 100% = cells with rucaparib alone
[39] = at 0.0195 µM, OCI-C5x cells, without rucaparib
[40] = at 0.0195 µM, OCI-P5x cells, with rucaparib 20 µM, 100% = cells with rucaparib alone
[41] = at 0.0195 µM, OCI-P5x cells, without rucaparib
[42] = at 0.0781 µM, OCI-C5x cells, with rucaparib 10 µM, 100% = cells with rucaparib alone
[43] = at 0.0781 µM, OCI-C5x cells, without rucaparib
[44] = at 0.0781 µM, OCI-P5x cells, with rucaparib 20 µM, 100% = cells with rucaparib alone
[45] = at 0.0781 µM, OCI-P5x cells, without rucaparib
[46] = at 0.313 µM, OCI-C5x cells, with rucaparib 10 µM, 100% = cells with rucaparib alone
[47] = at 0.313 µM, OCI-C5x cells, without rucaparib
[48] = at 0.313 µM, OCI-P5x cells, with rucaparib 20 µM, 100% = cells with rucaparib alone
[49] = at 0.313 µM, OCI-P5x cells, without rucaparib
[50] = at 1.25 µM, OCI-C5x cells, with rucaparib 10 µM, 100% = cells with rucaparib alone
[51] = at 1.25 µM, OCI-C5x cells, without rucaparib
[52] = at 1.25 µM, OCI-P5x cells, with rucaparib 20 µM, 100% = cells with rucaparib alone
[53] = at 1.25 µM, OCI-P5x cells, without rucaparib
[54] = at 5 µM, OCI-C5x cells, with rucaparib 10 µM, 100% = cells with rucaparib alone
[55] = at 5 µM, OCI-C5x cells, without rucaparib
[56] = at 5 µM, OCI-P5x cells, with rucaparib 20 µM, 100% = cells with rucaparib alone
[57] = at 5 µM, OCI-P5x cells, without rucaparib
[58] = measured here: 5 uM single agent, at 5 µM

O=c1cc(-c2cccc3c2Sc2ccccc2S3)oc(N2CCOCC2)c1
5990 and 5760: cell count [8, 22]
inactive: parasite load remaining [1] 39.8% | remaining activity [2] 94.8% | outcome [3] | outcome [4] | outcome [5] | outcome [6] | outcome [7] | fold change [8, 20] 0.936 and 1.01 | plate-normalised HSF1 focus index [9] 1.15 | z-score [10, 24] -0.376 | viability [11, 26] 113% | viability [11, 27] 119% | viability [11, 28] 105% | viability [11, 29] 109% | viability [11, 30] 122% | viability [11, 31] 121% | viability [11, 32] 104% | viability [11, 33] 106% | viability [11, 34] 118% | viability [11, 35] 119% | viability [11, 36] 100% | viability [11, 37] 103% | viability [11, 38] 117% | viability [11, 39] 132% | viability [11, 42] 116% | viability [11, 43] 119% | viability [11, 44] 106% | viability [11, 45] 103% | viability [11, 46] 108% | viability [11, 47] 126% | viability [11, 49] 105% | viability [11, 50] 111% | viability [11, 51] 127% | viability [11, 52] 108% | viability [11, 53] 107% | viability [11, 55] 131% | z-score [12] -0.18 | inhibition ([13]; at 0.5 µM) -26.5%
6680: cell count [9]
1.02: z-score [10, 25]
-24.9%: inhibition ([13]; BGB IC40 combo, at 0.005 µM)
-22.7%: inhibition [13, 58]
active: viability [11, 40] 98% | viability [11, 41] 64.5% | viability [11, 48] 91.8% | viability [11, 54] 88.8% | viability [11, 56] 66.3% | viability [11, 57] 27.9%
-36.8%: inhibition ([13]; cisplatin combo, at 0.5 µM)
2.97: SSMD [9]
11.6%: inhibition ([13]; BGB IC40 combo, at 0.05 µM)
1.11 and 2.27: fold change [8, 21]
-0.749%: inhibition ([13]; BGB IC20 combo, at 0.005 µM)
-31.3%: inhibition ([13]; cisplatin combo, at 5 µM)
6400 and 5730: cell count [8, 23]
9.17%: inhibition ([13]; cisplatin combo, at 0.05 µM)
161%: viability [1]

O=c1[nH]c(-c2ccc(C(F)(F)F)cc2)nc2c1CSCC2
1.98: SSMD [9]
4660 and 5860 and 8410: cell count [8, 23]
-7.99%: inhibition [13, 58]
4310 and 5060 and 7820: cell count [8, 22]
-33.3%: inhibition ([13]; cisplatin combo, at 5 µM)
0.33: z-score [10, 25]
active: viability [11, 27] 93.7% | viability [11, 28] 98.7% | viability [11, 31] 99.5% | viability [11, 37] 99.8% | viability [11, 49] 94.6% | viability [11, 51] 99.4% | viability [11, 57] 99%
-11.7%: inhibition ([13]; BGB IC40 combo, at 0.05 µM)
-45.8%: inhibition ([13]; BGB IC40 combo, at 0.005 µM)
7170: cell count [9]
-29.5%: inhibition ([13]; cisplatin combo, at 0.5 µM)
0.982 and 0.937 and 1.32: fold change [8, 21]
inactive: remaining activity [2] 117% | outcome [3] | outcome [5] | outcome [7] | outcome [14] | fold change [8, 20] 0.924 and 0.863 and 0.929 | plate-normalised HSF1 focus index [9] 1.12 | z-score [10, 24] -0.501 | viability [11, 26] 100% | viability [11, 29] 103% | viability [11, 30] 108% | viability [11, 32] 107% | viability [11, 33] 106% | viability [11, 34] 121% | viability [11, 35] 102% | viability [11, 36] 110% | viability [11, 38] 109% | viability [11, 39] 102% | viability [11, 40] 114% | viability [11, 41] 113% | viability [11, 42] 110% | viability [11, 43] 104% | viability [11, 44] 106% | viability [11, 45] 105% | viability [11, 46] 107% | viability [11, 47] 102% | viability [11, 48] 105% | viability [11, 50] 107% | viability [11, 52] 113% | viability [11, 53] 103% | viability [11, 54] 115% | viability [11, 55] 112% | viability [11, 56] 105% | z-score [12] 0.565 | inhibition ([13]; at 0.5 µM) -27.1%
-15.7%: inhibition ([13]; cisplatin combo, at 0.05 µM)
-4.67%: inhibition ([13]; BGB IC20 combo, at 0.005 µM)

CCC(C)N(C)C(=O)c1cc2ccccc2c(-c2ccccc2Cl)n1 (stereo unspecified)
1.99 and 1.15: fold change [8, 21]
inactive: inhibition [15] 0% | fluorescence ratio (interference) [16] 1 | remaining activity [2] 91.6% | outcome [3] | outcome [5] | outcome [17] | outcome [18] | outcome [7] | fold change [8, 20] 0.969 and 0.89 | z-score [12] 0.245 and 0.79
8810 and 6770: cell count [8, 22]
9100 and 7610: cell count [8, 23]

N#Cc1c(O)c2c(-c3ccc(-c4ccccc4O)cc3)csc2[nH]c1=O
0.924 and 1.54: fold change [8, 21]
7410: cell count [9]
10000 and 9660: cell count [8, 22]
3.35: SSMD [9]
1.29: z-score [10, 25]
10900 and 9540: cell count [8, 23]
inactive: remaining activity [2] 103% | outcome [3] | outcome [4] | outcome [5] | outcome [19] | outcome [18] | outcome [6] | outcome [7] | outcome [14] | fold change [8, 20] 0.919 and 1.01 | plate-normalised HSF1 focus index [9] 1.12 | z-score [10, 24] -0.277 | viability [11, 26] 106% | viability [11, 27] 121% | viability [11, 28] 114% | viability [11, 29] 119% | viability [11, 30] 115% | viability [11, 31] 131% | viability [11, 32] 119% | viability [11, 33] 107% | viability [11, 34] 111% | viability [11, 35] 126% | viability [11, 36] 116% | viability [11, 37] 113%
